The source of these data is PubChem BioAssay AID504332 (National Center for Advancing Translational Sciences (NCATS), 2011).

Out of some 350,000 compounds screened, about 31,000 (8.9%) were called active. Another 15% or so got no clear call; they are omitted. The sample holds actives, similar compounds and a random draw of the others, so the mix is not that of the screen. Unmarked numbers belong to inactive results. Calls come from the whole dose curve; as a rule, active = well fitted inhibition curve with a large enough effect; inconclusive = small, poorly fitted or top-dose-only effect; inactive = no such curve, though single readings can be large or run the other way.
% is set by controls: 0 for no effect and ±100 for the full control effect; potency is the fitted concentration of half-maximal effect.

Histone-lysine N-methyltransferase EHMT2 (Homo sapiens), sequence (Q96KQ7 913-1193 limits assumed): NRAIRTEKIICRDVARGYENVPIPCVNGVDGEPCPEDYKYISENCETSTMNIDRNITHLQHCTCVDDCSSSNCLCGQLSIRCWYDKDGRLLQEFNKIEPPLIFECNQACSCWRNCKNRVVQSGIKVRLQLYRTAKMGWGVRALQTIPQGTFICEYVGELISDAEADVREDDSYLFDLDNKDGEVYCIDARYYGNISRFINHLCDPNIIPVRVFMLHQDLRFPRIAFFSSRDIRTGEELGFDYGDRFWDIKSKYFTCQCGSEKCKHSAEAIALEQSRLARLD

For this assay, the target named is Histone-lysine N-methyltransferase EHMT2 (Homo sapiens) (UniProt Q96KQ7). Description: qHTS Assay for Inhibitors of Histone Lysine Methyltransferase G9a. Note: nearly all actives have a fitted effect of over 75% in size. The note with it: G9a H3K9 monomethylation, AlphaScreen, 2 h; series mostly up to 59 µM; activity, negative = inhibition: at the top concentration. A digest of the protocol:
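Methyltransferase reactions run at room temperature for 2 h (20 nM enzyme, 500 nM biotin-H3K9 peptide, 20 uM SAM) after a 15 min compound preincubation; product detected by AlphaScreen beads and anti-H3K9me1 antibody.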
In general terms: Quantitative high-throughput screening tests each substance at several concentrations.
Regarding `O=C(C(=O)N1CCc2ccccc2C1)N1CCc2ccccc2C1`, the “activity, negative = inhibition” value was 17.3%.
On the same count and under the same terms, next, `Nc1nc(SCC(=O)NN(c2ccccc2)c2ccccc2)n[nH]1`: 8.39%.
With `CCc1ccc(NC(=O)Cn2nnc(C(=O)NCc3ccc(OC)cc3)c2N)cc1`, the “activity, negative = inhibition” value is 46.9% [at 102 µM].
As to `COc1ccc(OCC(=O)NCCS(=O)(=O)N2CCN(c3ccc(F)cc3)CC2)cc1`, the “activity, negative = inhibition” value was 17.9%.
As to `O=S(=O)(NCCCN1CCOCC1)c1ccc(F)c(Cl)c1`, the “activity, negative = inhibition” value is 27% [at 12.7 µM].
The same measure, in the same setting: the figure for `CC(C)(Oc1ccc(Cl)cc1)C(=O)OCC(=O)NCCc1ccc(S(N)(=O)=O)cc1` is -29.2% [at 102 µM]; for `COC(=O)c1ccc(NC(=O)CCc2c(C)nc3c(c(C)nn3-c3ccc(C)cc3)c2C)cc1` it is -1.18%.
Same read-out and setting: next, `O=C(c1ccc(-n2cnnn2)cc1)N1CCN(C(c2ccccc2)c2ccccc2)CC1`: 0.701%; `CCOc1ccc(CNCCSc2nnnn2C)cc1`: -3.51%; `CN1CCN(c2ccc(S(=O)(=O)N3CCCCC3)cc2NC(=O)Cc2ccccc2F)CC1`: -2.09%.
Still for that read-out and setting: next, `Cc1cccc(-n2c(=O)c3c(c4cc(C)ccc4n3C)n(CC(=O)Nc3ccccc3Cl)c2=O)c1`: -5.06%; `CN(CCc1ccccn1)C(=O)c1ccc(OC2CCN(Cc3ccccn3)CC2)cc1`: 24.7% [at 0.501 µM].
`CC(C)c1ccc(OCC(=O)N(Cc2ccc(N(C)C)cc2)C2CCS(=O)(=O)C2)cc1` (configuration not stated): the Potency is 12.6 µM (active).
Turning to `Cc1ccc(NC(=O)c2csc3c2CCCC3)cc1`, the activity, negative = inhibition was 1.14% [at 102 µM].
Still for that read-out and setting: the figure for `CCCn1c(C2CCCN2c2nc(-c3ccc(C)cc3)cs2)nc2cc(Cl)c(N3CCCCC3)cc21` (configuration not stated) is 6.77% [at 102 µM]; for `Fc1ccc(-n2ncc3c(Nc4ccc(Oc5ccccc5)cc4)ncnc32)cc1` it is -1.42%; for `CCN(CC)S(=O)(=O)c1ccc2nc(COC(=O)c3n[nH]c4ccccc34)[nH]c2c1` it is 12.7% [at 12.7 µM].
In the case of `COc1ccccc1Cc1nc2ccccc2nc1SCC(=O)N1CCCc2ccccc21`, the “activity, negative = inhibition” value is -10.3%.
On the same count and under the same terms, next, `COc1cccc(-n2c(=S)sc3c(=O)n(-c4ccccc4C)c(SCC(=O)O)nc32)c1`: -17% [at 102 µM].
On to `CC(=O)c1c(C)n(-c2ccc(C)cc2)c2ccc(O)cc12`, for which the “activity, negative = inhibition” value was 8.12% [at 102 µM].
Still for that read-out and setting: next, `COc1cc(N=Cc2c(O)c3ccccc3oc2=O)c(OC)cc1Cl`: 16.1% [at 0.501 µM]; `COc1ccc(CCNC(=O)c2cc3cccc4c3n2CC(C)S4)c(OC)c1OC` (configuration not stated): -4.92%; `O=C(NCCc1c[nH]c2ccccc12)C(=O)NCC1CCCO1` (configuration not stated): 2.09% [at 102 µM].
Take `COc1ccc(-c2nn(CC(=O)Nc3ccccc3F)c3c2cnc2ccc(F)cc23)cc1`: the “activity, negative = inhibition” value is 6.33%.
Still for that read-out and setting: next, `CCOC(=O)c1cccc(NC(=O)Cn2cnc3nc4c(cc3c2=O)CCCC4)c1`: 7.81%.
Take `COCc1nnc(NC(=O)c2ccc3c(c2)OCO3)s1`: the activity, negative = inhibition was -43.4% [at 102 µM].
As to `CCOC(=O)c1c(-c2ccccc2)oc2ccc(OCC(N)=O)cc12`, the “activity, negative = inhibition” value was 6.55%.
Take `COc1ccc2cc(S(=O)(=O)Nc3ccccn3)ccc2c1`: the Potency entry is “inactive”.
For `O=C(CSc1nc2[nH]ncc2c(=O)n1-c1ccccc1)N1CCCc2ccccc21`, the Potency was 8.91 µM (active).
In the case of `O=C(CSc1nc(Nc2ccccc2)nc(N2CCOCC2)n1)Nc1cc(Cl)ccc1O`, the Potency is 50.1 µM (active).
`CC(=O)c1ccc(N2CCN(C3C(=O)c4ccccc4N3C(C)=O)CC2)cc1` (configuration not stated): the “activity, negative = inhibition” value is -31.2%.
On to `COc1ccc(Nc2cc(Cl)ccc2C(=O)O)cn1`, for which the Potency is 2.24 µM (active).
Turning to `COc1ccc(Cl)cc1NC(=O)CN(C)C(=O)CNC(=O)C12CC3CC(CC(C3)C1)C2`, the activity, negative = inhibition is 7.61% [at 12.7 µM].
Still for that read-out and setting: the figure for `Cc1cccc(Cn2c(CN3CCC(C(=O)NCc4ccccc4Cl)CC3)cc3ccccc32)c1` is -2.03%; for `CCCN(CCC)CCNC(=O)Cn1cnc2sc(C)c(S(=O)(=O)N3CCC(C)CC3)c2c1=O` it is 2.22%.
On to `CC(=O)Nc1ccc(NC(=O)CCCc2nc(-c3ccc(C(C)(C)C)cc3)no2)cc1`, for which the “activity, negative = inhibition” value was -1.05%.
Consider `COc1ccc(Cc2nc3ccc(C(=O)NCc4ccccc4C)cc3o2)cc1`, for which the “activity, negative = inhibition” value was -3.49%.
Still for that read-out and setting: the figure for `O=C(Nc1ccc2c(c1)OCCO2)c1ccc(Cl)c(S(=O)(=O)N2CCCCC2)c1` is -22.9% [at 12.7 µM]; for `O=C(Nc1ccccc1N1CCN(C(=O)c2ccccc2)CC1)c1ccco1` it is -3.56% [at 102 µM]; for `Cc1ccc(C(=O)N/C(=C/c2ccco2)C(=O)NCCc2c[nH]c3ccccc23)cc1C` it is -22.3%.
Still for that read-out and setting: the figure for `CC(=O)NC(Cc1c[nH]c2ccccc12)C(=O)O` (configuration not stated) is 19.7%.
As for `O=C(c1ccc[nH]c1=S)N1CCN(S(=O)(=O)c2ccc(Br)cc2Cl)CC1`, the Potency is 8.91 µM (active).
As to `CC[n+]1c(C)n(-c2ccccc2)c2ccc(NC(C)=O)cc21`, the Potency is 14.1 µM (active).
For `CCOC(=O)C1=C(O)/C(=C/c2cc(C)n(-c3ccccc3)c2C)N=C1C`, the Potency is 50.1 µM (active).
For the compound `Cc1ccc(NC(=O)CN(C)C(=O)COC(=O)C(C)(C)Oc2ccc(Cl)cc2)cc1`, the “activity, negative = inhibition” value is 20.6% [at 102 µM].
`CCOc1cccc2cc(C(=O)OCC(=O)Nc3c(C)cccc3CC)c(=O)oc12`: the Potency was 44.7 µM (active).
On to `CCn1cc(C(=O)N2CC(C)CC(C)C2)c(=O)c2cc(S(=O)(=O)N3CCCC3)ccc21` (configuration not stated), for which the activity, negative = inhibition was 12.6% [at 102 µM].
